PubChem BioAssay
Potency and affinity values are given separately. Results filed as inconclusive are left out. Entries that show only a call come without a potency. Calls of active or inactive are those of the source.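 Rule for the calls, unless noted: active = signal drop whose fitted half-maximal concentration is at most twice the top valid dose, in every test run; inconclusive = mixed calls across runs, poor fit, or flat 30 to 70% inhibition; inactive = wrong direction, flat within 30%, or potency beyond limit.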

Assay: RMG-1 ovarian cancer cell viability loss – cherry-pick, dose response (AID 687029);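 note: cells exposed to compound for 96 hours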
Settings: RMG-1 viability, CellTiterGlo ATP luminescence, 96 h; series mostly up to 35 µM

Structure (SMILES)	outcome
COc1ccc2nc(C)cc(N/N=C/c3cccc(OC)c3O)c2c1	inactive
O=C(NC1=C(NC2CCS(=O)(=O)C2)C(=O)c2ccccc2C1=O)c1ccccc1 (stereo not given)	inactive
CCN1CCN(Cc2ccc(NC(=O)c3ccc(C)c(NC(=O)c4c[nH]c5cc(C(F)(F)F)ccc5c4=O)c3)cc2C(F)(F)F)CC1	inactive
O=C(CCl)N=c1sccn1Cc1cccc2ccccc12	inactive
COc1ccc(OCc2cccc(C(=O)Nc3cc(C)on3)c2)cc1	inactive
Cc1onc(C(=O)N2CCN(C(c3ccccc3)c3ccccc3)CC2)c1[N+](=O)[O-]	inactive
CCOc1ccc(C(=O)O/N=C(\N)c2ccccn2)cc1	inactive
C(=NNc1ccc2ccccc2n1)c1ccccn1	inactive
NC(N)=NN=C(c1ccc(F)cc1)c1ccc(C(F)(F)F)cc1	inactive
CCS(=O)(=O)c1ccc(N=Nc2ccc(O)c3ncccc23)c(OC)c1	inactive
COC(=O)C1C=CC(OC2OC(COC(C)=O)C(OC(C)=O)C(OC(C)=O)C2OC(C)=O)n2c(=O)n(-c3ccccc3)c(=O)n21 (stereo not given)	inactive
O=C1C(=O)c2cccnc2-c2ncccc21	inactive
Nc1nc(N)c2c(ccc3c2ccn3Cc2cccc([N+](=O)[O-])c2)n1	inactive
CN1CCN(CCCNC(=O)c2ccc(/C=C3\Oc4ccccc4N(Cc4ccc(Cl)cc4)C3=O)cc2)CC1	inactive
Cc1nn(-c2ccccc2)c(Cl)c1CN(C(=O)CCl)c1cccc2ccccc12	inactive
O=C(CCl)N(c1ccccc1)C1CCCCC1	inactive
CC(C)(C)OC(=O)NCCCC[C@H](NC(=O)c1[nH]cnc1C(=O)Nc1ccc(CNC(=O)OC(C)(C)C)cc1)C(=O)OC(C)(C)C	inactive
N#Cc1nccnc1S(=O)(=O)c1cccs1	inactive
Cc1ccc(Cl)cc1NC1=C/C(=N\S(=O)(=O)c2cccs2)c2ccccc2C1=O	inactive
Nc1nc(Sc2ccc([N+](=O)[O-])c3nonc23)c2[nH]cnc2n1	inactive
COc1ccc(-c2cc(CNc3nc(NC(C)C)nc4cc(-c5ccccc5)sc34)on2)cc1	inactive
CCCCCN=C(N)N/N=C/c1c[nH]c2ccc(OC)cc12	inactive

Assay: IOSE-T80 viability loss, PAX8-independent line – cell-based, cherry-pick, selectivity assay for PAX8 inhibitor project, dose response (AID 687032;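 active = fitted half-maximal concentration for viability loss no higher than twice the top valid dose, in every repeat run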;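 note: cells exposed to compound for 96 h before reading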)
Settings: CellTiterGlo ATP luminescence, 96 h; series mostly up to 35 µM

Structure (SMILES)	outcome
Cc1ccc(-n2nc(C)c(NC(=O)CCl)c2C)cc1C	inactive
O=c1c2ccccc2cnn1-c1nc2ccccc2[nH]1	inactive
CN1CCN(CCCNC(=O)c2ccc(/C=C3\Oc4ccccc4N(Cc4ccc(Cl)cc4)C3=O)cc2)CC1	inactive
